Experimental data as given in PubChem BioAssay (EPA / NIEHS).
Several values for one entry are separate records, joined by “and”; a condition that tells them apart may be missing. Equal values may be shown once. Results filed as inconclusive are left out. Activity calls are given as the source filed them. Rule for the calls: active = hit-call score of the fitted dose curve at least 0.9, where 1 is the maximum; inconclusive = response in the unintended direction; inactive = score below 0.9.

Tests used:
[1] = target: Cellular tumor antigen p53 (Homo sapiens) (UniProt P04637); assay: TOX21_p53_BLA_p3_ratio: Tox21 HCT-116 p53 Agonism Beta-lactamase Assay, Ratio, Phase 3 (AID 2283596)
How it was run: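 HCT116 p53-bla cells (4000/well) given compound in DMSO (217-fold dilution) after 5 h, incubated 16 h at 37C. CCF4-AM substrate 2 h at room temperature; 460/530 nm emission ratio, gain fitted against DMSO.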

[2] = TOX21_p53_BLA_p4_viability: Viability Assessment in the Tox21 HCT-116 p53 Agonism Beta-lactamase Assay, Phase 4 (AID 2283597);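 note: hits lower the luminescence signal meaning cytotoxicity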
How it was run: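 We seeded HCT116 p53 reporter cells at 4000/well and waited 5 h. We then added compounds in DMSO at a 217-fold dilution and incubated for 16 h. Viability was read as CellTiter-Glo luminescence after 30 min at RT.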

[3] = target: Cellular tumor antigen p53 (Homo sapiens) (UniProt P04637); assay: TOX21_p53_BLA_p5_ratio: Tox21 HCT-116 p53 Agonism Beta-lactamase Assay, Ratio, Phase 5 (AID 2283599)
How it was run: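 HCT-116 p53-bla cells (4000/well) plated 5 h, dosed with compound (217-fold DMSO dilution) for 16 h at 37 C; CCF4-AM substrate 2 h at room temperature. Activity is the 460/530 nm emission ratio (405 nm excitation), fitted in gain-of-signal direction versus DMSO.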

[4] = TOX21_p53_BLA_p5_viability: Viability Assessment in the Tox21 HCT-116 p53 Agonism Beta-lactamase Assay, Phase 5 (AID 2283600)
How it was run: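 Compounds, pinned from DMSO at 217-fold dilution, were left on the cells for 16 h. The viability endpoint was ATP content measured by CellTiter-Glo luminescence, where falling signal reflects cytotoxicity.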

[5] = target: Cellular tumor antigen p53 (Homo sapiens) (UniProt P04637); assay: TOX21_p53_BLA_p4_ratio: Tox21 HCT-116 p53 Agonism Beta-lactamase Assay, Ratio, Phase 4 (AID 2283601)
How it was run: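 HCT-116 p53 beta-lactamase reporter cells (4000/well) preincubated 5 h, then compound (217-fold dilution of DMSO stock) for 16 h at 37C. CCF4-AM substrate added 2 h at room temperature; 460/530 nm emission ratio fitted upward versus DMSO.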

[6] = Tanguay_ZF_120hpf_MORT_legacy: (Legacy) Oregon State University Tanguay Lab 120 Hour Post-fertilization zebrafish Assay for Mortality (AID 2283633)
How it was run: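 Brightfield scoring of embryo death (binary) at 24 and 120 hpf; static exposure 6–120 hpf, 28C, sealed and foil-covered. Pronase-dechorionated 5D wild-type larvae, single embryo per well. DMSO 0.64% v/v; trimethyltin chloride 5uM positive control.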

[7] = Tanguay_ZF_120hpf_YSE_legacy: (Legacy) Oregon State University Tanguay Lab 120 Hour Post-fertilization zebrafish Assay for Yolk Sac Edema (AID 2283634);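 for AC50: actives raise the incidence of yolk sac edema above the DMSO baseline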
How it was run: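 Binary brightfield scoring of yolk sac edema at 120 hpf; DMSO baseline, gain-of-signal fitting. Dechorionated 5D larvae, one per well, static exposure 6–120 hpf, 28C, 0.64% DMSO. Dead embryos not scored.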

[8] = Tanguay_ZF_120hpf_EYE_legacy: (Legacy) Oregon State University Tanguay Lab 120 Hour Post-fertilization zebrafish Assay for Eye Malformation (AID 2283636);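 note: binary presence or absence of eye malformation scored by brightfield in 120 hpf larvae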
How it was run: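 Dechorionated Tropical 5D zebrafish embryos, one per well from 6 hpf, static exposure to 120 hpf at 28C, 0.64% DMSO. Eye malformation scored present/absent by brightfield; dead embryos not scored.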

[9] = Tanguay_ZF_120hpf_AXIS_legacy: (Legacy) Oregon State University Tanguay Lab 120 Hour Post-fertilization zebrafish Assay for Body Axis Malformation (AID 2283635);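 for AC50: potency for an increased fraction of larvae scored with body axis malformation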
How it was run: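 Embryos: 5D wild-type, pronase-dechorionated 4 hpf; static exposure 6–120 hpf, 28C, sealed, dark, 1 embryo/well, 0.64% DMSO. 120 hpf axis malformation scored present/absent; dead embryos excluded. Analysed as gain of signal vs DMSO.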

[10] = Tanguay_ZF_120hpf_SNOU_legacy: (Legacy) Oregon State University Tanguay Lab 120 Hour Post-fertilization zebrafish Assay for Snout Malformation (AID 2283637)
How it was run: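 Dechorionated tropical 5D wild-type zebrafish embryos exposed statically from 6 to 120 hpf at 28C, one per well, in 0.64% DMSO. Snout malformation scored as present/absent by brightfield at 120 hpf; dead embryos not scored.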

Measured: AC50

Cellular tumor antigen p53 (Homo sapiens), sequence (P04637 whole entry, looked up): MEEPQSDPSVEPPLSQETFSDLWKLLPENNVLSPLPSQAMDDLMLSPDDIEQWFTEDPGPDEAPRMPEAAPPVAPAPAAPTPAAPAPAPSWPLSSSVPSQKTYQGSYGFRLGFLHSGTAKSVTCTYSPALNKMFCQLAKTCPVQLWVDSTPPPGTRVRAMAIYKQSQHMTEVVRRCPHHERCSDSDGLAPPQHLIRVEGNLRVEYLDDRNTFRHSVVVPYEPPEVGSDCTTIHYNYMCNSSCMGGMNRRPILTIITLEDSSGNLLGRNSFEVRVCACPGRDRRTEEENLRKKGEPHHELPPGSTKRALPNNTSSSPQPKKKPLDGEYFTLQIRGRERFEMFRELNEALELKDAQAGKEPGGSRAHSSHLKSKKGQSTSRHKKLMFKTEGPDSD

Cc1ccc([N+](=O)[O-])cc1
inactive: [1] | [2] | [3] | [4] | [5] | [6] | [7] | [8]

CCCCCCCCOC(=O)c1ccc(C(=O)OCCCCCCCC)c(C(=O)OCCCCCCCC)c1
inactive: [1] | [2] | [3] | [4] | [5] | [6] | [7] | [9] | [10]

CNC(=O)Oc1cccc2c1OC(C)(C)C2
active: [9] 6.79 µM
inactive: [1] | [3] | [4] | [5] | [6] | [7] | [8]

Nc1ccc(Oc2ccc(N)cc2)cc1
inactive: [1] | [3] | [4] | [5] | [6] | [7] | [9] | [8]

c1ccc(C2CO2)cc1 (stereo not drawn)
inactive: [1] | [3] | [4] | [5] | [6] | [7] | [9] | [8]

COc1cc(C=O)cc2c1[C@H](COC(N)=O)[C@]1(OC(C)=O)ON2C[C@H]2[C@@H]1N2C(C)=O
active: [1] 560 nM | [3] 546 nM | [5] 304 nM | [9] 51.3 µM | [10] 21.6 µM
inactive: [2] | [6] | [7] | [8]

CCCCC(CC)COC(=O)c1ccc(C(=O)OCC(CC)CCCC)c(C(=O)OCC(CC)CCCC)c1 (stereo not drawn)
inactive: [1] | [2] | [3] | [5] | [6] | [7] | [9] | [8] | [10]

Brc1ccc(Oc2ccccc2)cc1
inactive: [1] | [3] | [4] | [5] | [6] | [7] | [9] | [8]

c1ccc2c(c1)-c1cccc3cccc-2c13
inactive: [1] | [2] | [3] | [5] | [6] | [7] | [9]

CCCCCOC(=O)c1ccccc1C(=O)OCCCCC
inactive: [1] | [2] | [3] | [5] | [6] | [7] | [9] | [8] | [10]

COC(=O)Nc1nc2ccccc2[nH]1
inactive: [2] | [9]
active: [1] 12.9 µM and 8.81 µM | [3] 15 µM and 15.4 µM | [5] 9.43 µM and 7.88 µM | [7] 47.5 µM | [8] 46.4 µM

C=CCc1ccc2c(c1)OCO2
inactive: [1] | [2] | [3] | [4] | [5] | [6] | [7] | [9] | [8] | [10]

Nc1ccc(Cc2ccc(N)cc2)cc1
inactive: [1] | [2] | [3] | [4] | [5] | [6] | [7] | [9] | [8] | [10]

O=Cc1ccco1
inactive: [1] | [2] | [3] | [5] | [6] | [7] | [9] | [8]

C[N+](C)(C)CC1CO1 (stereo not drawn)
inactive: [1] | [3] | [4] | [5] | [6] | [7]

CN(C)C(=O)Nc1ccc(Cl)cc1
inactive: [1] | [2] | [3] | [4] | [5] | [6] | [7] | [9] | [8] | [10]

Nc1cc(Cl)cc(C(=O)O)c1Cl
inactive: [1] | [2] | [3] | [4] | [5] | [6] | [7] | [9] | [8] | [10]

CCCSC(=O)N(CCC)CCC
inactive: [1] | [2] | [3] | [4] | [6] | [7] | [9] | [8] | [10]

O=C(O)C1C2CCC(O2)C1C(=O)O (stereo not drawn)
inactive: [1] | [2] | [3] | [5] | [6] | [7] | [9] | [8]

ClCCOCCCl
inactive: [1] | [2] | [4] | [5] | [6] | [9] | [10]
